# Sampled rows, rich in hits. Any-hit rate of the full collection: about 0.74%.
# Furin inh: human furin inhibitors, primary screen, biochemical, fluorescence intensity; P09958; purified furin, fluorogenic substrate cleavage; inhibition, % at 20 µM or 30 µM; 220,000 compounds, 0.061% hits; in the data active = inhibition above about 25%
# pCIP destab: p/CIP-EGFP fusion destabilizers, primary screen, fluorescence, F442A cells; 290,000 compounds, 0.01% hits; Q05BA5; 16 h; decrease of EGFP signal, % at 10 µM;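 active = EGFP signal decrease of at least 30% at 10 µM or well 3 SD below plate mean, unless failing retest; inactive = the rest, including hits failing retest or dose response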
# DTT redox prof: compounds producing H2O2 with reducing agent – biochemical, NIH compound library profiling, artefact control for MLSCN library redox annotation, primary screen; DTT-dependent redox cycling H2O2, phenol red/HRP absorbance; 100% = 100 µM peroxide control, 0% = buffer; activation, % at 10 µM; 200,000 compounds, 0.03% hits; AID 878, 2007;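 active = activation of at least 50% relative to the plate's high and low controls in the primary single-dose screen; inactive = activation below 50%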;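 note: compound incubated with DTT at 0.8 mM final as the reducing agent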
# HMGR II inh: inhibitors of E. faecalis class II HMGR, primary screen, biochemical, Enterococcus faecalis; 190,000 compounds, 0.41% hits; purified E. faecalis HMGR, NADPH absorbance 340 nm kinetic; inhibition, % at 10 µM;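 active = inhibition above a set limit, the median over all tested compounds plus 3 SD, cut at about 9.5% in these data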;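 note: enzyme runs in reverse so mevalonate oxidation gives rising NADPH absorbance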
# TbHK1 inh: Trypanosoma brucei hexokinase 1 inhibitors, primary screen, biochemical, G6PDH-coupled NADH absorbance, MLSCN library. inhibition, % at 10 µM. recombinant TbHK1, G6PDH-coupled NADH A340. AID 1430, 2008. 220,000 compounds, 0.11% hits. hexokinase 1 [Trypanosoma brucei];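 active = inhibition of 50% or more in the single-dose primary screen; inactive = inhibition below 50%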
# p97 ATPase inh: inhibitors of human p97 ATPase, primary screen, biochemical; Transitional endoplasmic reticulum ATPase (Homo sapiens), P55072; recombinant p97 ATPase, Kinase-Glo ATP luminescence, 3 h; inhibition, % at 8 µM; 220,000 compounds, 0.42% hits; in the data active = inhibition above about 15%
# Target sequence (P55072 whole entry, looked up): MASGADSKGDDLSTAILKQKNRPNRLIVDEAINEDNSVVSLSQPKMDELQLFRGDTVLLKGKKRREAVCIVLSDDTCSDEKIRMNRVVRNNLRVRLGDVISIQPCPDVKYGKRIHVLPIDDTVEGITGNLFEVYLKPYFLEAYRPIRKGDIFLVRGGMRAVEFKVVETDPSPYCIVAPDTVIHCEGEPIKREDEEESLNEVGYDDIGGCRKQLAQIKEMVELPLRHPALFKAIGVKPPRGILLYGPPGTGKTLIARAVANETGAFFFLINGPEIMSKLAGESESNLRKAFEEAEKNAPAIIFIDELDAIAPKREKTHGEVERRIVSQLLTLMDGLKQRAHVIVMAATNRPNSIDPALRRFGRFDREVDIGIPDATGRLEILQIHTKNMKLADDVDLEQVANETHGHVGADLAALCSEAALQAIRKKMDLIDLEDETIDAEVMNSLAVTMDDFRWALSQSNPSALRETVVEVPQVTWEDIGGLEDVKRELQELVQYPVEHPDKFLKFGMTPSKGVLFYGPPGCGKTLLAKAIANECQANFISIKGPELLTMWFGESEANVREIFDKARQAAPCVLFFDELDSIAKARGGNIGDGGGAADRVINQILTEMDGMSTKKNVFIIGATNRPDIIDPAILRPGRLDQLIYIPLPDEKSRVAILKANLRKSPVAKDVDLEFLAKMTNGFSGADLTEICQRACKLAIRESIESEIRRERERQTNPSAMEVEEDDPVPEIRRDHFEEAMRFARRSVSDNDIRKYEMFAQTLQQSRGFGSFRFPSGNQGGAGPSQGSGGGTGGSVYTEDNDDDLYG
# p97 inh conf: p97 ATPase inhibitors, retest, confirmation, biochemical; shares compounds with p97 ATPase inh; recombinant p97 ATPase, Kinase-Glo ATP luminescence; inhibition, % at 8 µM; 760 compounds, 44% hits; AID 1517, 2009;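 active = percent inhibition of p97 ATPase above a set limit, the primary screen's mean plus 3 SD, cut at about 15% in these data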
# Hits are given with their value; n = inactive; x = no result shown.
SMILES,Furin inh,pCIP destab,DTT redox prof,HMGR II inh,TbHK1 inh,p97 ATPase inh,p97 inh conf
CCOP(=O)(OCC)C(NC(=O)Nc1ccc(C)cc1)C(N)=O (stereo not drawn),n,n,x,x,n,n,x
CC(C)(C)N1C(=O)Cc2c1nc(N)c1c(N)nc(N3CCCCC3CO)c(C#N)c21 (stereo not drawn),n,n,n,n,n,27.7,35.5
C(=N\Nc1nc(N2CCOCC2)nc(N2CCOCC2)n1)/c1ccco1,n,n,n,n,n,18.0,n
C=CCNC(=O)C(C#N)c1nc2ccccc2nc1N1CCCCCC1 (stereo not drawn),n,n,n,n,n,20.6,n
O=C(C#Cc1cccc([N+](=O)[O-])c1)c1ccccc1,n,n,n,n,n,20.8,25.2
O=C(CSc1ncn[nH]1)N1c2ccccc2Sc2ccccc21,n,n,x,x,n,n,x
Oc1cccc(/C=N/NC(=S)Nc2cccnc2)c1O,n,n,x,n,n,18,35
O=C(Nc1ccc(Br)cc1)Nc1ccccc1Cl,n,n,x,x,n,n,x
O=C(CNC(=O)c1cccc(F)c1)N/N=C/c1ccc(O)c([N+](=O)[O-])c1,n,n,n,n,n,n,x
CCOC(=O)C1=C(c2ccccc2)NC(N)=NC1c1ccc(OCc2ccc(Cl)cc2)c(OC)c1 (stereo not drawn),n,n,x,x,n,20.2,28.2
COc1cccc(Oc2ccc(S(=O)(=O)N3CCCC3)cc2[N+](=O)[O-])c1,x,n,x,x,x,x,x
Cc1ccc(C)c(S(=O)(=O)C(C#N)c2nc3ccccc3nc2N2CCCC2)c1 (stereo not drawn),n,n,n,n,n,19.0,n
COc1ccc(N2C(=O)CCC2=O)cc1,n,n,n,n,n,n,x
Cc1cc(C)n(-c2nc3ccccc3s2)n1,n,n,n,n,n,n,x
Cc1cc(/C=C2\SC(=S)NC2=O)c(C)n1-c1ccc(O)cc1,n,n,x,x,n,56,n
COC(=O)c1ccccc1NC(=S)NC(=O)c1ccc(C)cc1,n,n,n,n,n,n,x
CCOc1ccc(NC(=O)c2cc(F)c(F)cc2Cl)cc1OCC,n,n,n,n,n,n,x
Cc1ccccc1Oc1nc2c(C)cccn2c(=O)c1/C=C(\C#N)C(=O)NC1CCS(=O)(=O)C1 (stereo not drawn),n,n,x,x,n,15.4,n
Oc1ccc(/C=N/NC(=S)Nc2cccnc2)c(O)c1O,n,n,x,x,n,20,20
Cc1ccc(OCc2cc(C(=O)N3CCc4sccc4C3)no2)cc1C,x,n,x,x,x,x,x
CCOC(=O)CN(c1ccccn1)S(=O)(=O)c1ccc(OC)cc1,n,n,n,n,n,n,x
CCCCc1ncc(CN2CCC(n3nccc3NC(=O)C(OC)c3ccccc3)CC2)[nH]1 (stereo not drawn),x,n,x,x,x,x,x
CC(C)N(CC(N)=O)C(=O)Cc1coc2cc3c(cc12)CCC3,n,n,n,n,n,25.9,n
CSCCC(NS(=O)(=O)c1ccc(Cl)cc1)C(=O)OCC(=O)NC12CC3CC(CC(C3)C1)C2 (stereo not drawn),n,n,n,n,n,22.4,n
NC(=O)c1nsc(C(=O)N(c2ccccc2)C(C(=O)NCc2ccc(F)cc2)c2ccc(O)cc2)c1N (stereo not drawn),x,n,x,x,x,x,x
SMILES,Furin inh,pCIP destab,DTT redox prof,HMGR II inh,TbHK1 inh,p97 ATPase inh,p97 inh conf
Oc1[nH]c(=S)sc1/C=C1\C(c2ccccc2)=Nc2ccccc21,n,n,n,n,n,22.7,53.2
COc1ccc(Nc2nc(-c3ccccc3)nc3ccccc23)cc1S(=O)(=O)N1CCOCC1,n,n,x,x,n,16.1,n
Cc1ccc(S(=O)(=O)CCC(=O)OCC(=O)c2c(C)[nH]c3ccccc23)cc1,n,n,n,n,n,20.5,n
CN(CCCC(=O)O)S(=O)(=O)c1ccc2c(c1)C(=O)c1cc(S(=O)(=O)N(C)CCCC(=O)O)ccc1-2,x,n,x,x,x,x,x
N/C(=N\O)c1cn(Cc2ccccc2Cl)c2ccccc12,x,n,x,x,x,x,x
COc1cc(/C=N/NC(=O)C(=O)NCc2ccco2)cc(Br)c1O,n,n,x,x,n,n,x
CCOC(=O)c1c(NC(N)=O)sc(C)c1C,n,n,n,n,n,n,x
CCn1cc(/C=C(\NC(=O)c2ccccc2)C(=O)N2CCOCC2)c2ccccc21,x,n,x,x,x,x,x
Cc1cccc(NC(=O)c2ccco2)c1C,x,n,x,x,x,x,x
CCCCCCCCCCC(=O)Nc1cccnc1,n,n,n,n,n,n,x
C#CCOCCOCCOCCNc1nc(N2CCN(C(=O)[C@H](Cc3ccc(O)cc3)n3cc([C@@H](N)CC(C)C)nn3)CC2)nc(N2CCN(C(=O)[C@H](Cc3ccc(O)cc3)n3cc([C@@H](N)CC(C)C)nn3)CC2)n1,n,n,n,n,n,18,n
COC(=O)CC1Sc2ccccc2NC1=O (stereo not drawn),n,n,n,n,n,16,n
Nc1c(-c2ccccc2)c(CSc2nc3ccccc3[nH]2)nn1-c1cccc(C(=O)O)c1,n,n,n,n,n,15.9,n
COc1ccc(/C=N\NC(=O)c2cc(O)c(O)c(O)c2)cc1CN1CCN(c2ccc(F)cc2)CC1,n,n,n,n,n,17,26
Cc1ccc(N/C(C(Cl)=C(Cl)Cl)=C(/Cl)[N+](=O)[O-])c(C)c1,n,n,n,n,n,19.5,21.3
CCCCOc1ccccc1NC(=O)c1scc2c1OCCO2,n,n,n,n,n,16,20
CCN1C(=O)c2ccc(-c3nc4ccccc4c(=O)o3)cc2C1=O,n,n,n,n,n,24,n
Nc1c(N)c2ccccc2oc1=O,n,n,n,n,n,n,x
CC1=NN(c2ccc(Cl)cc2)C(=O)C1C(c1ccccc1O)c1c(C)[nH]n(-c2ccc(Cl)cc2)c1=O (stereo not drawn),n,n,n,n,n,32,n
CN1C(=O)C2(c3ccccc31)C1CCCC=C1C(C#N)=C(N)C2(C#N)C#N (stereo not drawn),n,n,n,n,n,17.0,n
Cc1ccc(C(C(=O)NCc2ccco2)N(C(=O)Cn2nnc3ccccc32)c2ccccc2)o1 (stereo not drawn),n,n,n,n,n,16.3,n
c1ccc(NC2=Nc3cccc4cccc2c34)cc1,n,n,n,n,n,n,x
COc1ccc(C(=O)O)cc1NC(=S)NC(=O)C(c1ccccc1)c1ccccc1,x,n,x,x,x,x,x
CCOc1cc(C2NC(=O)CCC2[N+](=O)[O-])cc(Br)c1OCC (stereo not drawn),x,n,x,x,x,x,x
S=C(Nc1ccc(Cl)cc1)Nc1cccc2cnccc12,n,n,n,n,n,18,n

# Bioassay records from PubChem BioAssay.
